Bioassay records deposited in PubChem by The Scripps Research Institute Molecular Screening Center.
Hits are enriched below; roughly 4.1% of the tested compounds scored in any of these assays.
hcDAF12 agonist – H. contortus DAF-12 activation, primary screen. HEK293 hcDAF-12 lit1-tk-luc reporter, luminescence; 0% DMSO, 100% Δ7-dafachronic acid. activation, % at 6.8 µM. 370,000 tested, 1.4% active. AID 652067;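 active = activation above the mean of all tested compounds plus 3 SD, cut at about 5.5% in these data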
ssDAF-12 act – activators of S. stercoralis DAF-12 nuclear receptor; 370,000 tested, 1% active; HEK293 ssDAF-12/GRIP1 lit1-tk-luc reporter, luminescence; % of 3 µM dafachronic acid response; activation, % at 6.8 µM;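 active = activation above the mean over all tested compounds plus 3 SD, cut at about 0.9% in these data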
DAX1 inh-1 – inhibits human nuclear receptor DAX1; HEK293 Gal4-DAX1 luciferase reporter, luminescence; P51843; 340,000 tested, 0.99% active; inhibition, % at 6.75 µM;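 active = inhibition above the mean over all tested compounds plus 3 SD, cut at about 4.2% in these data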;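 also: inhibition shows as a rise in luminescence from relieved DAX1 repression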
Target sequence (P51843 207-470 limits assumed): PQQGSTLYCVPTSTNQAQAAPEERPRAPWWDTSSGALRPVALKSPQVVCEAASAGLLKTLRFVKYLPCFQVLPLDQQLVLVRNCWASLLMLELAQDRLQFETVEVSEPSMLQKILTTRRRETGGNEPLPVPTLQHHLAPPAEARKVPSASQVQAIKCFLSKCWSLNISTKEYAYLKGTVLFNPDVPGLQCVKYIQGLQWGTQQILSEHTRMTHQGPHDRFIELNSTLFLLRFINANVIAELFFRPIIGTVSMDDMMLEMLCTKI
DAX1 inh-2 – inhibitors of DAX1 repression of SF-1 activated StAR promoter; HEK293T StAR-luciferase reporter, SF-1/DAX-1 repression relief; inhibition, % at 6.8 µM; 370,000 tested, 1.1% active;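 active = inhibition above the mean over all tested compounds plus 3 SD, cut at about 3.6% in these data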;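 also: higher inhibition means more luminescence from relief of DAX-1 repression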
hgDAF-12 ag – agonists of H. glycines DAF-12 nuclear receptor. HEK293 GAL4-hgDAF12 UAS-luciferase reporter, agonist luminescence; normalized to butyrate control. activation, % at 6.8 µM. 370,000 tested, 1.8% active;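 active = activation above a cutoff set at the mean of all screened compounds plus 3 SD, cut at about 10% in these data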
Numbers stand for hits; - = inactive; . = not tested or not shown.

SMILES | hcDAF12 agonist | ssDAF-12 act | DAX1 inh-1 | DAX1 inh-2 | hgDAF-12 ag
Cc1ccc(-n2c(C)cc(C(=O)CSc3nnnn3C)c2C)cc1 | - | - | - | - | 12
Cc1ccc(/C(N)=N/OC(=O)CCc2ccccc2)cc1 | 6.2 | - | - | - | -
S=C(Nc1ccc(-c2nc3ccccc3[nH]2)cc1)Nc1cccnc1 | - | - | - | - | 11
O=C(NCCSc1ccccc1)c1ccccc1Cl | - | - | - | - | 15
COC(=O)c1cccc(Cn2ccc3ccc(-c4ccc5ccn(C(=O)C6CC6)c5c4)cc32)c1 | - | - | . | - | -
CCCC[C@H]1C2CC(OC(=O)Nc3cccc(Br)c3)C(C2)[C@H]2CCCCN21 (stereo partly specified) | - | - | . | - | -
O=C(COC(=O)C12CC3CC(CC(Cl)(C3)C1)C2)Nc1ccccc1 | - | - | - | - | -
COCCCNC(=S)NNC(=O)c1ccc2c(c1)OCO2 | - | - | - | - | -
CC(C)n1nnnc1C1c2ccccc2C(=O)N1Cc1cccc(F)c1 (stereo unspecified) | - | - | . | 3.8 | -
C=CCOC(=O)N[C@H](c1ccc(-c2ccccc2)cc1)[C@H](C)/C=C/CC(=O)OC | - | - | . | - | -
Cc1nnc(SCC(=O)N(C)c2ccccc2)n1-n1cccc1 | . | . | 4.7 | . | .
Nc1nc(NCCCN2CCOCC2)nc(Nc2ccccc2F)c1[N+](=O)[O-] | - | - | 4.5 | - | -
Cc1n[nH]c(C)c1CCC(=O)N/N=C/c1c[nH]c2ccccc12 | 6.1 | 2.1 | - | - | -
Cc1nnc(-c2cccc(C(F)(F)F)c2)nc1N1CCOCC1 | - | - | - | 4.3 | -
CCc1ccc(-c2nc(CCl)cs2)cc1 | - | - | - | - | 11.8
O=c1c2ccccc2ncn1-c1ccc([N+](=O)[O-])cc1Cl | - | - | 5.0 | - | -
CC1CCN(c2ccccc2NC(=O)c2ccc(Br)o2)CC1 | - | 1.0 | - | - | -
Cc1ccccc1-c1nnc(Cc2ccccc2)o1 | - | - | - | - | 12
O=C(NN=C(c1ccccc1)c1ccccn1)c1ccccc1 | - | - | - | - | -
COC(=O)[C@]12C[C@H](CC(=O)NCCCN3CCCC3=O)C(=O)N(Cc3ccc(Cl)cc3Cl)C1=C[C@H](COCc1ccccc1)O[C@@H]2C | - | - | . | - | -
O=C(O)CSc1cc(NS(=O)(=O)c2cccc([N+](=O)[O-])c2)c2ccccc2c1O | - | 1.0 | - | - | -
Cc1ccccc1NC(=O)c1cccc(C(=O)Nc2ccccc2C)n1 | - | - | - | - | -
Cc1ccc(Cl)cc1N1CCN(C(=O)C2CCC(=O)N2C(C)C)CC1 (stereo unspecified) | - | 1.7 | - | - | -
O=C(CC1CC2CCC1C2)Nc1nc(-c2ccccn2)cs1 (stereo unspecified) | 6.3 | - | - | - | -
O=C(CNS(=O)(=O)c1c(Cl)cccc1Cl)N1CCCCCC1 | - | 1.0 | - | - | -
SMILES | hcDAF12 agonist | ssDAF-12 act | DAX1 inh-1 | DAX1 inh-2 | hgDAF-12 ag
CC(C)(C)C(=O)OC12CCCN(C1)/C(=C/c1ccc(Cl)cc1)C2 (stereo unspecified) | - | - | . | - | -
O=C1c2ccccc2NC(c2ccc(O)cc2)N1/N=C/c1ccc(O)cc1 (stereo unspecified) | - | - | - | - | -
O=C(CCc1ccccc1)Nc1ccc2ccccc2n1 | - | - | - | - | 12
CCC(=O)c1ccc(OCC(=O)NC2(C#N)CCCCC2)cc1 | - | - | - | - | -
CC(C)(C)N1C(=O)c2ccccc2NC(=O)N1Cc1ccc(Br)cc1 | - | - | - | - | -
CCN(CC)c1ccc(C2C3CCCCC3(O)CCN2CC(=O)N2CCCCC2)cc1 (stereo unspecified) | - | - | - | - | -
COc1ccc(-c2noc(-c3ccoc3C)n2)cc1OC | - | - | - | - | -
FC(F)Oc1ccccc1/C=N/n1cnc2ccccc21 | - | - | - | - | 11.5
O=C(CCc1nc2ccccc2c(=O)[nH]1)NCc1ccco1 | - | - | 5.4 | - | -
CNC(=S)N/N=C/c1ccc2c(c1)OCCO2 | - | - | - | - | -
COC(=O)c1ccc2nc(-c3ccc(C)cc3)c(Cc3ccccc3OC)n2c1 | - | - | . | - | -
O=C(CSc1ccccc1)NCCc1ccccc1 | - | - | 5.6 | - | -
COc1cccc(-c2cc3onc(-c4ccccc4)c3c(=O)n2C)c1 | - | - | - | - | 12
Cc1nn(-c2ccccc2)c(N)c1N=Nc1cccnc1 | - | - | - | - | 12
COCCCN1C(=O)[C@H](CC(=O)NCc2ccc(OC)c(OC)c2)[C@]2(C(=O)OC)CCCCC=C12 | - | - | . | - | -
O=C(NCCO)[C@H](Cc1ccccc1)NC1(C(=O)NCCc2c[nH]c3ccccc23)CCCCC1 | - | - | . | . | -
c1cncc(-c2nc3ccccc3[nH]2)c1 | - | - | - | - | -
Cc1ccc(-c2nc(N3CCN(C)CC3)c3ccccc3n2)cc1 | 6.3 | - | - | - | -
N/C(=N/O)C(c1ccccc1)c1ccccc1 | 5.8 | - | - | - | -
C=CCn1c(C)cc(C(=O)COc2nncc3ccccc23)c1C | - | - | - | - | 13
CCOC(=O)c1c(C)oc2c1c(C=NCc1ccccn1)c(O)c1ccccc12 | - | - | - | - | -
COc1ccccc1/C=N/NC(=O)c1ccc(NC(=O)c2ccccc2Br)cc1 | - | - | - | - | -
O=C1CCCC2=C1C1(CCCCC1)N=C(Nc1nc3ccccc3o1)N2 | - | - | - | - | -
CCOc1ccc(-n2c(SCC(=O)Nc3ccccc3-c3ccccc3)nnc2-c2ccncc2)cc1 | - | - | . | - | -
COc1cccc(CNC(=O)CN2CCCc3ccccc32)c1 | - | - | . | - | -
SMILES | hcDAF12 agonist | ssDAF-12 act | DAX1 inh-1 | DAX1 inh-2 | hgDAF-12 ag
Cc1ccccc1N(C)C(=O)Cn1nnc(-c2ccccc2F)n1 | - | - | . | - | -
Cc1ccc(-c2nnc(-c3ccccc3)c(-c3ccccc3)n2)cc1 | - | - | - | - | -
Brc1ccccc1/C=N/Nc1ccccn1 | - | - | - | - | -
O=C(N/N=C/c1ccc(F)cc1)c1cc(-c2ccc3c(c2)OCO3)n[nH]1 | - | - | 4.6 | - | -
CCCOc1cccc(-c2nc3ccccc3c(=O)o2)c1 | - | - | - | - | 11
Cc1cccnc1NC(=S)Nc1ncccc1C | - | - | 4.8 | - | 11.4
C=CCc1cccc(C=NNC(=O)c2ccco2)c1O | - | - | . | - | -
Clc1ccc2nc(CSc3nnc(-c4c[nH]c5ccccc45)o3)cn2c1 | - | - | - | - | -
C/C(=N\NC(=O)c1cccc([N+](=O)[O-])c1)c1cccs1 | - | - | 4.9 | - | -
O=C(NCCSSCCNC(=O)c1ccccc1)c1ccccc1 | - | - | - | - | -
O=C(Nc1ccccc1)c1cccc(N2CCCC2=O)c1 | - | - | - | - | 12
